Data from PubChem BioAssay AID1159580 (chemical genetic matrix, 2015).
Among all 5,500 compounds or so, about 2,000 (36%) were called active. Inconclusive results (about 18%) are left out. Rule as the data show it: active = normalized growth mostly below about 0.91 (no sharp cut-off); inconclusive = no clear call, values can overlap the other calls; inactive = mostly above about 0.92. This is one part of the list.

Experiment: chemical genetic growth profiling, strain panel (AID 1159580);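 also: tested at 20 µM; growth read once vehicle control cultures reached saturation at 30 °C; 1 = growth at the plate median or of vehicle wells; lower values mean less growth of the strain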
Conditions: growth OD
[1] = S. cerevisiae deletion strains, locus YAL040C, strain CLN3, hits give low values
[2] = S. cerevisiae deletion strains, locus YCL061C, strain MRC1 (second series), hits give low values
[3] = S. cerevisiae deletion strains, locus YDR150W, strain NUM1, hits give low values
[4] = S. cerevisiae deletion strains, locus YDR363W, strain ESC2, hits give low values
[5] = S. cerevisiae deletion strains, locus YER002W, strain NOP16, hits give low values
[6] = S. cerevisiae deletion strains, locus YMR263W, strain SAP30, hits give low values
[7] = S. cerevisiae deletion strains, locus YMR307W, strain GAS1, hits give low values
[8] = S. cerevisiae deletion strains, locus YNL175C, strain NOP13, hits give low values
[9] = S. cerevisiae deletion strains, locus YNL197C, strain WHI3, hits give low values
[10] = S. cerevisiae deletion strains, locus YNL224C, strain SQS1, hits give low values
[11] = S. cerevisiae deletion strains, locus YOR083W, strain WHI5 (second series), hits give low values
[12] = S. cerevisiae deletion strains, locus YPL055C, strain LGE1, hits give low values
[13] = S. cerevisiae deletion strains, locus YAL013W, strain DEP1, hits give low values
[14] = S. cerevisiae deletion strains, locus YJR075W, strain HOC1, hits give low values
[15] = S. cerevisiae deletion strains, locus YNL153C, strain GIM3, hits give low values
[16] = S. cerevisiae deletion strains, locus YNL322C, strain KRE1, hits give low values
[17] = S. cerevisiae deletion strains, locus YPL241C, strain CIN2, hits give low values

Measured: normalized growth

CNC(=O)c1cc2c(cn1)[nH]c1ccccc12
inactive: [1] 1.01 | [2] 1.01 | [3] 1 | [4] 1.01 | [5] 0.995 | S. cerevisiae deletion strains, locus YGR229C, strain SMI1, hits give low values 1.05 | [6] 1 | [7] 0.997 | S. cerevisiae deletion strains, locus YNL128W, strain TEP1, hits give low values 0.97 | [8] 0.986 | [9] 0.983 | [10] 0.989 | [11] 0.993 | [12] 1.02

C=CC1CN2CCC1CC2C(OC(C)=O)c1ccnc2ccc(OC)cc12 (configuration not stated)
inactive: [13] 1.01 | S. cerevisiae deletion strains, locus YBR229C, strain ROT2, hits give low values 0.993 | S. cerevisiae deletion strains, locus YDL101C, strain DUN1, hits give low values 1 | [3] 1.02 | S. cerevisiae deletion strains, locus YEL061C, strain CIN8, hits give low values 0.957 | S. cerevisiae deletion strains, locus YGR078C, strain PAC10, hits give low values 1 | S. cerevisiae deletion strains, locus YHR030C, strain SLT2, hits give low values 1.06 | S. cerevisiae deletion strains, locus YHR087W, strain rtc3, hits give low values 0.95 | S. cerevisiae deletion strains, locus YJL187C, strain SWE1, hits give low values 1.01 | S. cerevisiae deletion strains, locus YJR043C, strain POL32, hits give low values 1 | [14] 0.997 | S. cerevisiae deletion strains, locus YKL190W, strain CNB1, hits give low values 0.982 | S. cerevisiae deletion strains, locus YLR039C, strain RIC1, hits give low values 1.06 | S. cerevisiae deletion strains, locus YLR058C, strain SHM2 (second series), hits give low values 1 | S. cerevisiae deletion strains, locus YLR085C, strain ARP6, hits give low values 0.975 | S. cerevisiae deletion strains, locus YLR262C, strain YPT6, hits give low values 1.06 | S. cerevisiae deletion strains, locus YML094W, strain GIM5, hits give low values 0.997 | S. cerevisiae deletion strains, locus YMR219W, strain ESC1, hits give low values 1 | [6] 0.984 | [7] 0.916 | [15] 1.02 | S. cerevisiae deletion strains, locus YNL298W, strain CLA4 (second series), hits give low values 0.967 | [16] 1 | S. cerevisiae deletion strains, locus YNR030W, strain Alg12, hits give low values 0.998 | [12] 0.999 | [17] 1 | S. cerevisiae deletion strains, locus YPR135W, strain CTF4, hits give low values 1 | S. cerevisiae strains, strain wild type, hits give low values 0.974

CNCCC(Oc1ccccc1OC)c1ccccc1 (configuration not stated)
inactive: [13] 0.996 | [1] 1.01 | [2] 1 | [3] 1.01 | [4] 1 | [5] 1 | [14] 1.01 | [15] 1.03 | [8] 1 | [9] 1.01 | [10] 1.01 | [16] 1 | [11] 1.03 | [12] 1.02 | [17] 0.996
